Data reported in PubChem BioAssay (NCI).
Compounds without any hit were thinned out: in the full panel of roughly 79,000, 15% have a hit. Cut-off read from the data, not from the text of the source: active = growth inhibition above about 70%; inactive = the rest.

Legend:
[1] = NCI Yeast Anticancer Drug Screen. Data for the rad50 strain (AID 155);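 note: 0% = growth of vehicle-only cultures of the same strain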; conditions: S. cerevisiae rad50 strain growth inhibition; at 50.0 µM; stronger effect = higher value
Outline: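 Growth of the mutant yeast was measured after compound exposure and referenced to vehicle-treated cultures.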

[2] = NCI Yeast Anticancer Drug Screen. Data for the mec2-1 strain (AID 157); conditions: S. cerevisiae mec2-1 strain, at 50.0 µM, stronger effect = higher value
Outline: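 Test agents were screened against the mec2-1 yeast strain, with defined DNA repair or cell cycle alteration. Growth was scored as inhibition against vehicle-only controls.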

[3] = NCI Yeast Anticancer Drug Screen. Data for the sgs1 mgt1 strain (AID 161);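 note: 0% = growth of cultures given vehicle only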; conditions: S. cerevisiae sgs1 mgt1 strain, at 50.0 µM, stronger effect = higher value
Outline: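 Mutant yeast exposed to compound; growth scored against vehicle-only wells.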

[4] = NCI Yeast Anticancer Drug Screen. Data for the cln2 rad14 strain (AID 165);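 note: 0% = growth equal to vehicle treated cultures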; conditions: S. cerevisiae cln2 rad14 strain, at 50.0 µM, stronger effect = higher value
Outline: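 Growth of compound-exposed yeast (cln2 rad14 genotype) measured and expressed as inhibition relative to vehicle.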

[5] = NCI Yeast Anticancer Drug Screen. Data for the bub3 strain (AID 167); conditions: S. cerevisiae bub3 mutant strain, at 50.0 µM, stronger effect = higher value
Outline: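 Whole-cell yeast assay. The mutant strain was incubated with compounds, and growth inhibition was determined by comparison with vehicle-treated cells.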

[6] = NCI Yeast Anticancer Drug Screen. Data for the mlh1 rad18 strain (AID 175); conditions: S. cerevisiae mlh1 rad18 strain growth inhibition; at 50.0 µM; stronger effect = higher value
Outline: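 In this whole-cell yeast screen, a strain with altered DNA damage repair is challenged with compound, and its growth is measured against matched vehicle-treated controls.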

Measured: growth inhibition

CCC(CC)COC(=O)c1ccccc1
inactive: [1] 0.95% | [2] -7.05% | [3] -3.75% | [4] -14.8% | [5] 17.2% | [6] -0.75%

O=C(O)c1c(Br)c(Br)c(Br)c(Br)c1C(=O)Nc1ccc([N+](=O)[O-])cc1
inactive: [1] -14.6% | [2] 2.65% | [3] 3.35% | [4] 4.75% | [5] 3.15% | [6] -1.05%

CCOc1ccc(OCC)c(NC(C)=O)c1
inactive: [1] -1.95% | [2] 4.05% | [3] 3.95% | [4] 5.5% | [5] 13.8% | [6] -3.6%

Cc1cccc(NC(=O)/C=C/c2ccc(N(CCC#N)CCC#N)cc2C)c1
inactive: [1] 9.15% | [2] 7.25% | [3] -6% | [4] 6.6% | [5] 40.4% | [6] 19.9%

COC1OC(C(COC(=O)c2ccccc2)OC(=O)c2ccccc2)C(OC(=O)c2ccccc2)C1OS(C)(=O)=O (stereo not given)
inactive: [1] 5.35% | [2] -2.55% | [3] 28.8% | [4] 28.4% | [5] -0.1% | [6] 11.6%

O=C(/C=C(\C(=O)c1cccs1)c1cccs1)c1ccc(C(=O)/C=C(\C(=O)c2cccs2)c2cccs2)cc1
inactive: [1] 3.6% | [2] -23.9% | [3] 19% | [4] -25.1% | [5] -15.6% | [6] -5.85%

COC(=O)/C=C\n1c(C)cc(=O)[nH]c1=O
inactive: [1] 2.9% | [2] 0.35% | [3] -5.5% | [4] -4.75% | [5] -2.8% | [6] -45.5%

O=C(O)c1cccc(Br)c1[N+](=O)[O-]
inactive: [1] -19.9% | [2] -7.9% | [3] -26.6% | [4] -36.1% | [5] -8.1% | [6] -5.9%

COc1ccc(OC)c(NC(=O)Nc2cc(Cl)ccc2C)c1
inactive: [1] 4.25% | [2] 0.65% | [3] -2.3% | [4] -6.1% | [5] 19.2% | [6] 4.8%

COc1cc(/C=C/C(=O)O)cc(OC)c1O
inactive: [1] 5.65% | [2] -5.05% | [3] -22.9% | [4] 23.1% | [5] 10.8% | [6] 16.5%

C[N+](C)(C[Si](C)(C)C)C1CCCCCCCCCCC1
inactive: [1] 11.4% | [2] 1.3% | [3] -8.8% | [4] -10.9% | [5] 14.1% | [6] 22.2%

CCOC(=O)C(C#N)C1=CC(=O)C(=O)c2ccc(OC)cc21 (stereo not given)
inactive: [1] 14% | [2] 11.3% | [3] -5.5% | [4] 27.9% | [5] -9.95% | [6] 9.1%

CCCCNC(=O)Oc1cccc2ccccc12
inactive: [1] 4.3% | [2] -6.8% | [3] 7.7% | [4] -4.35% | [5] 29.8% | [6] -6.4%

Cc1ccc(S(=O)(=O)N2CCCC2C(=O)O[C@H]2CC[C@H]3CC=C[C@H]32)cc1 (stereo not given in full)
inactive: [1] -15.6% | [2] -44.7% | [3] -8.2% | [4] -8.45% | [5] -5.25% | [6] -21.6%

COc1cc(CC/C(C)=N/O)ccc1OCc1ccccc1
inactive: [1] -13.1% | [2] -21.2% | [3] 0.7% | [4] -39.6% | [5] 9.65% | [6] -22.8%

COC(=O)Oc1nn(C(=O)OC)c(=O)c2ccccc12 (tested in a mixture with another compound)
inactive: [1] -5.85% | [2] 3.1% | [3] 3% | [4] -0.8% | [5] 11.3% | [6] 33.5%

Oc1ccccc1/C=N\Sc1ccc(Br)cc1
inactive: [1] 23.9% | [2] 13.8% | [3] 22% | [4] 4.25% | [5] 3.95% | [6] 17%

CCN(CC)C(=O)CNC(=O)c1c2nc3c(C(=O)NCC(=O)N(CC)CC)ccc(C)c3oc-2c(C)c(=O)c1N
inactive: [1] 16.9% | [2] 33.9% | [3] 8.95% | [4] 32.9% | [5] 10.9% | [6] 30.6%

N#CCc1ccc(/C(C#N)=C2/OC(=N)C(c3ccc(CC#N)cc3)C2=O)cc1 (stereo not given)
inactive: [1] -10.3% | [2] 2.65% | [3] -5.45% | [4] -21.6% | [5] -20.7% | [6] -16.4%

CN(C)S(=O)(=O)N1CCOCC1
inactive: [1] 9.3% | [2] -6.65% | [3] -1.15% | [4] 11.2% | [5] -2.8% | [6] 4.8%
